An excerpt weighted towards active compounds, which were near 1.8% of everything screened.
VHR inh abs – VHR1 phosphatase inhibitors, primary screen, biochemical, absorbance, uHTS; AID 1654, 2009; actives 0.52% (n = 290,000); recombinant VHR phosphatase, pNPP absorbance; Dual specificity protein phosphatase 3 (Homo sapiens), P51452; inhibition, % at 13.3 µM; in the data active means inhibition above about 50%
Target sequence (P51452 whole entry, looked up): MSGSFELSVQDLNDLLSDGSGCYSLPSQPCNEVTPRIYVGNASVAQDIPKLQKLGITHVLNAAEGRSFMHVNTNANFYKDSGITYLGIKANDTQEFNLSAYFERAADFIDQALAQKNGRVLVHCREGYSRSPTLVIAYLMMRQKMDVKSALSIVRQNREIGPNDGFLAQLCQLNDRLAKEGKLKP
Vc quorum ag – inducers of Vibrio cholerae quorum light production without autoinducers, primary screen, BH1578 luxS cqsA deficient, single point; V. cholerae BH1578 lux reporter, luminescence, 6 h; activation, % at 18.7 µM; actives 0.16% (n = 350,000); in the data active means activation mostly above about 9.7%, no sharp cut-off
PrPC TRFRET – inhibitors of human cell surface prion protein PrPC, primary screen, cell-based, TR-FRET; inhibition, % at 13.8 µM; TR-FRET read-out; AID 720596, 2013; actives 0.43% (n = 370,000); Major prion protein (Homo sapiens), P04156; in the data active means inhibition above about 24%; further: 0% = median of the test wells and 100% = reference compound wells
MazEF act – activators of E. coli MazEF toxin-antitoxin RNase, primary screen, biochemical, fluorescence, uHTS. activation, % at 20 µM. actives 0.32% (n = 350,000). Endoribonuclease toxin MazF (Escherichia coli (strain K12)), P0AE70. FAM/BHQ RNA-DNA oligo cleavage fluorescence, 5 h. AID 504720, 2011; in the data active means activation above about 50%
Target sequence (P0AE70 whole entry, looked up): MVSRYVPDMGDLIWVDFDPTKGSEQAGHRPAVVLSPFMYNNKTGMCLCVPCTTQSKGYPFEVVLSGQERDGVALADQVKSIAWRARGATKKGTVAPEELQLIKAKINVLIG
Yp Topo-I inh – Yersinia pestis topoisomerase I inhibitors, primary screen, biochemical, cleavage product accumulation, plate reader, single point; activity, % at 10 µM; DNA topoisomerase I (Yersinia pestis CO92); actives 0.064% (n = 360,000); Y. pestis Topo-I cleavage product accumulation; in the data active means activity above about 50%, passing the limit was not always enough
CCHF vOTU inh-1 – CCHFV vOTU protease inhibitors, primary screen, biochemical, Pep-AMC substrate, fluorescence; inhibition, % at 11.5 µM; actives 0.55% (n = 370,000); further: 0% = vehicle wells with enzyme and 100% = no enzyme wells
CCHF vOTU inh-2 – CCHFV vOTU protease inhibitors, confirmation, biochemical, Pep-AMC substrate, fluorescence | actives 17% (n = 1,900) | AID 686976, 2013 | Recombinant CCHFV vOTU | inhibition, % at 11.5 µM | shares compounds with CCHF vOTU inh-1
The depositor's hits bear a star; i = inactive; x = not tested or not shown. Unless noted, no stated cut-off is given here; in the data, active means inhibition above about 30%; inactive means the rest.

SMILES	VHR inh abs	Vc quorum ag	PrPC TRFRET	MazEF act	Yp Topo-I inh	CCHF vOTU inh-1	CCHF vOTU inh-2
CCCCCCCCN1C(=O)[C@@H](CC(=O)NCCc2ccccc2OC)C[C@@]2(C(=O)OC)C1=C[C@H](C(C)C)O[C@@H]2C1CC1	x	x	1	x	x	35*	16
COc1ccc(N2Cc3ccc(C(=O)N/N=C\c4ccc(O)cc4O)cc3C2)cc1	-23	x	x	x	x	x	x
CCS(=O)(=O)c1ccc(O)c(NC(=O)c2cc(-c3ccccn3)nc3ccccc23)c1	x	-4	-5	8	-2	32*	-17
Cc1cc(=O)c2c(o1)C(=O)c1occc1C2=O	x	0	-18	6	-8	106*	48*
CCc1ccc(-c2csc(NC(=O)C3CC(=O)N(c4ccc5c(c4)OCCO5)C3)n2)cc1 (centres undefined)	5	2	6	-3	-1	30*	-22
C[C@H](O)[C@@H]1C(=O)N2CCc3c([nH]c4cccc(-c5ccccc5)c34)[C@@H]2C[C@@H]1N(C)CC1CCCCC1	x	x	-3	x	x	-17	x
COc1ccc(CC2(CO)CCN(C(C)COc3ccccc3)CC2)cc1 (centres undefined)	13	i	0	4	6	14	x
COc1ccc(CN2CN3Cc4ccccc4C3CS2(=O)=O)cc1 (centres undefined)	x	x	-5	x	x	-2	x
CC1Oc2ccccc2N(Cc2ccccc2Cl)C1=O (centres undefined)	31	-2	x	-2	29	x	x
COc1cccc2c1C(=O)c1c(O)c3c(c(O)c1C2=O)C[C@](O)(C(C)=O)C[C@H]3O[C@@H]1C[C@@H](N)[C@@H](O)[C@@H](C)O1	x	i	-28	i	-34	31*	-7
O=C(CSc1nnc(COc2ccc(Cl)cc2)n1Cc1ccco1)Nc1cccc2ccccc12	x	x	2	x	x	7	x
CCCCC(CC)C(=O)Oc1ccc(O)c(C(C)(C)C)c1 (centres undefined)	-17	-2	-3	-4	27	31*	16
O=C(Nc1ccc(F)cc1)c1ccccc1Oc1ccc(C(F)(F)F)cc1[N+](=O)[O-]	1	i	4	6	2	31*	-5
C=CC[C@@H](CC(=O)N(CCO)Cc1ccccc1)C(=O)N[C@@H](COC(=O)[C@@H](CC=C)CC(=O)OC(C)(C)C)Cc1c[nH]c2ccccc12	x	i	5	-4	10	40*	12
CCOC(=O)C1CCN(c2nc3ccccc3nc2C(C#N)C(=O)OC(C)COC)CC1 (centres undefined)	9	0	-7	-11	12	2	x
Cc1ccc(S(=O)(=O)/N=C2/NC(=O)/C(=C\c3cc(Br)cc(Br)c3O)S2)cc1	20	0	x	-129	-13	x	x
COc1ccc(N2CCN(C(=O)c3nn(C)c4c3CS(=O)(=O)c3ccccc3-4)CC2)cc1	-4	i	2	6	17	-4	x
CN(C)c1ccc(N/C=C/C(=O)c2ccco2)cc1	-6	i	-16	-1	1	68*	-2
Cc1ccc(N2C(=O)[C@@H]3[C@H](C2=O)C2c4ccccc4C=CN2[C@@H]3C(=O)c2ccco2)c(C)c1 (some centres undefined)	2	i	7	-27	1	95*	53*
Cc1ccc(S(=O)(=O)N2CCOC23CCN(C(=O)c2cc(Cl)ccc2Cl)CC3)cc1	-13	0	5	-16	21	11	x
CCOc1cccc(C2C(C(=O)c3ccc(C)o3)=C(O)C(=O)N2Cc2ccncc2)c1 (centres undefined)	-5	-1	3	-4	1	10	x
O=[N+]([O-])c1ccc(O)c2ncccc12	-3	-1	-36	-1	6	47*	23
O=C(c1cc(-c2ccc(Cl)cc2)nc2ccccc12)N1CCN(c2ncccn2)CC1	x	x	-8	x	x	-8	x
CCc1ccc(S(=O)(=O)/N=C2\C=CC(=O)c3ccccc32)cc1	10	x	x	x	x	x	x
Cn1ccc2c(N3CCCC3)cc3c(c21)C1CCC3O1 (centres undefined)	x	x	-11	x	x	38*	-14
SMILES	VHR inh abs	Vc quorum ag	PrPC TRFRET	MazEF act	Yp Topo-I inh	CCHF vOTU inh-1	CCHF vOTU inh-2
COc1cc(/C=N/Nc2nncn2N)ccc1OCc1c(C)no[n+]1[O-]	6	i	-3	3	-1	97*	-8
Cc1ccc(NC(=O)c2sccc2SCc2cccc(C(F)(F)F)c2)cc1	12	i	5	-7	2	40*	-1
CN(C)c1ncc(C2=C(Cl)C(=O)C(N3CCCC3)=C(Cl)C2=O)s1	x	i	-8	10	2	62*	49*
CC(C)(C)c1ccc(S(=O)(=O)NC(=O)C2(C)CCN2C(=O)C2(c3ccc(Cl)cc3)CC2)cc1 (centres undefined)	x	i	-2	x	29	31*	-4
CCOC(=O)C1=C(CNC(C)(C)CC(C)(C)C)NC(=O)NC1c1cccc([N+](=O)[O-])c1 (centres undefined)	15	0	3	-4	39	31*	13
O=C(COc1coc(CN2CCCc3ccccc32)cc1=O)Nc1ccc([N+](=O)[O-])cc1	x	-1	-20	7	-3	6	x
COC(=O)C1=C(C)N(Cc2ccc(C(F)(F)F)cc2)C(=NCc2ccc(OC)cc2)NC1c1ccccc1 (centres undefined)	x	x	-12	x	x	30*	-1
CCc1ccc(-c2nc(CS(=O)CC(=O)NC3CCCCCC3)c(C)o2)cc1 (centres undefined)	-1	0	-2	0	19	-14	x
O=S1(=O)NC2c3ccccc3CC2O1 (centres undefined)	13	-1	3	1	-4	37*	-5
S=C(SCc1cc(Cl)cc2c1OCOC2)N1CCSCC1	x	x	-3	x	x	0	x
Cc1cc(C(=O)N/N=C2\CC(=O)c3ccccc32)c(C)n1-c1ccc(F)cc1	9	i	-4	9	7	61*	19
CC(C)C[C@H](NC(=O)c1nc[nH]c1C(=O)NC1CCN(C(=O)OC(C)(C)C)CC1)C(=O)OCc1ccccc1	-4	2	5	-6	19	31*	14
